Source: PubChem BioAssay AID624202 (National Center for Advancing Translational Sciences (NCATS), 2012)
The whole screen tested about 380,000 compounds, of which about 4,000 (1.1%) were called active. Another 3% or so got no clear call; they are omitted. The call rests on the fitted dose curve; in most records, active means well fitted activation curve with a large enough effect; inconclusive means small, poorly fitted or top-dose-only effect; inactive means no such curve, though single readings can be large or run the other way. The full list was thinned out, with actives kept by preference.

Test: qHTS Assay to Identify Small Molecule Activators of BRCA1 Expression; further: nearly all actives have a fitted effect of over 80% in size
Settings: MCF7-BRCA1-FFLuc reporter, luminescence, 48 h; series mostly up to 46.1 µM; activation: at the top concentration
In short: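 Quantitative HTS in MCF7 cells stably reporting BRCA1 expression via firefly luciferase. Compound treatment lasts 48 h at 37 °C in phenol-red free MEM. Activation is expressed relative to genistein at 10 microM and DMSO.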
Potency means the concentration at half of the fitted maximal effect.

activation, inactive:
CSCCC(NC(=O)c1ccco1)C(=O)Nc1cc(C)ccn1 (configuration not stated) -7.71%
CCCCNc1ccc(-c2nc(-c3ccncc3)no2)cc1[N+](=O)[O-] 8.14%
COc1ccc(-n2ccnc(NCCc3ccc(Cl)cc3)c2=O)cc1OC -20.9%
COc1cccc(CNC(=O)c2ccc3c(Cl)c4c(nc3c2)CCCC4)c1 10.5%
O=C(NC1CCN(Cc2ccccc2)CC1)c1ccc(Cn2c(=O)c3ccccc3n(Cc3cccc(F)c3)c2=O)cc1 -0.126%
COc1ccc(OCc2cc(C(=O)N3CCCC3)no2)c2ccccc12 64.4%
Cc1cccc(NC(=O)CSc2nnc(CCCCCNC(=O)OC(C)(C)C)o2)c1C -6.49%
CCOC(=O)c1ccc(NC(=O)C2CC(=O)NC(=Nc3ccc(C)c(C)c3)S2)cc1 (configuration not stated) 2.36%
COc1ccc2c(c1)c(N1CCCC1=O)c(C(=O)Nc1ccccc1C(F)(F)F)n2C -15.9%
COC(=O)c1ccccc1NC(=O)c1cnn(-c2ccc(F)cc2)c1-n1cccc1 -37%
Cc1ccc(-c2nnc3ccc(SCC(N)=O)nn23)cc1 19.8%
COc1ccc(NC(=O)Nc2cccc(-c3noc(C)n3)c2)cc1 0%
CNC(=O)c1nnc(Cc2ccc(Cl)cc2)o1 27.6%
COc1ccc(C(=O)CSc2nnnn2C)c(OC)c1 -6.19%
Cc1cc2oc3ccc(NCCC4CCCN4C)cc3c(=O)c2cc1C (configuration not stated) -78%
O=C(CS(=O)(=O)c1cccc2nsnc12)N1CCN(c2cccc(Cl)c2)CC1 -5.64%
CSc1n[nH]c(-c2ccco2)n1 5.48%
Oc1ccc(Cl)cc1C1C=C(c2ccc3c(c2)OCO3)NC(c2c(F)cccc2Cl)N1 (configuration not stated) -40.2%
O=C(CSc1ncc(S(=O)(=O)c2ccc(Br)cc2)c(=O)[nH]1)Nc1ccc2c(c1)OCCO2 15.7%
C=COC(=O)N1CCN(/[N+]([O-])=N/Oc2ccc([N+](=O)[O-])cc2[N+](=O)[O-])CC1 -34.6%
COc1cc(C(=O)Nc2ccc(-n3c(C)nc4ccccc4c3=O)cc2)cc(OC)c1OC 4.37%
Cc1ccc(NC(=O)CSCC(=O)NC2CCCCC2)cc1 17.2%
COc1ccc(/C=C/c2ccccn2)cc1OC 2.23%
CCCNC(=O)C1CC(=O)N(c2ccc(OCC(=O)Nc3cccc(C)c3C)cc2)C1 (configuration not stated) 16.9%
CC(C)(C(=O)NO)c1ccccc1 28.4%
CC(OC(=O)CNC(=O)c1ccc(Cl)c([N+](=O)[O-])c1)C(=O)NCc1ccco1 (configuration not stated) -3%
COc1ccc2oc(-c3ccc(C)c(NC(=O)c4sc5ccccc5c4Cl)c3)nc2c1 -5.08%
COc1cc(OC)c(C(=O)NNC(=O)c2ccccc2-n2cccc2)cc1OC -4.17%
COc1ccc2[nH]c3c(c2c1)CCN(C(=O)CCC1CCCC1)C3c1ccc(F)cc1 (configuration not stated) -14.9%
Fc1cccc(Cc2c(-c3ccc(Cl)cc3)nc3ccc(Cl)cn23)c1 18%
COc1ccc(NC(=O)c2ccc3nc(C(C)C)oc3c2)cc1OC 43.9%
O=C(COC(=O)Cc1ccc(Cl)cc1Cl)NCc1ccco1 1.86%
O=C(NCCCc1ccccc1)C(=O)c1c[nH]c2ccccc12 61.3%
CCN(CC)CCNC(=O)c1cc2c(=O)oc3ccc(C)cc3c2s1 6.45%
O=C(OCc1ccc(-c2ccccc2)cc1)c1cccc(O)c1 83.1%
O=c1cc(COc2cccc(C(F)(F)F)c2)nc2sc3c(n12)CCCC3 22.3%
Cn1cc([N+](=O)[O-])c(C(=O)Nc2ccc3c(c2)OCCO3)n1 78.5%
O=C(Nc1ccc(Cl)cc1)c1cnn2c1NC(=C1CC1)C=C2C(F)F -8.62%
Cc1cc(C)cc(-n2ccnc2SCC(=O)Nc2nc3ccccc3s2)c1 9.67%
CC(C)C(=O)Nc1nnc(Sc2ccc(N(C)C)cc2)s1 -16.1%
O=C(OCc1cc(=O)n2nc(C3CC3)sc2n1)c1ccccc1Cl 12%
Cc1ccc(S(=O)(=O)N2CCN(c3nc(-n4cnc5ccccc54)nc4ccccc34)CC2)cc1 1.6%
Cc1ccc2c(c1)N(CC(=O)NCC1CCCO1)C(=O)CO2 (configuration not stated) 10.8%
COc1ccc(-c2cc(-c3ccccc3)nc3c2COc2ccc(Cl)cc2-3)cc1 13.1%
O=C(Cc1cccc2ccccc12)NNC(=O)Nc1ccc(Cl)cc1 0%
COC(=O)CC1Oc2ccccc2-n2cc(-c3ccccc3)nc21 (configuration not stated) -3.85%
CCCCCn1c(=O)[nH]c2cc(C(=O)Nc3ccc(F)cc3)ccc2c1=O 0%
COc1ccc(C2CC(c3ccccc3)=NN2C(=O)c2ccc(Cl)c([N+](=O)[O-])c2)cc1 (configuration not stated) -88.3%
CSc1nn(Cc2cccc(C)c2)c(N)c1S(=O)(=O)c1ccccc1 -23%
CCCCC(CCCC)c1ccc(C=Nc2ccc(/C=C/c3ccnc4ccccc34)cc2)cc1 11%
c1csc(-c2nnc(COc3ncnc4sccc34)o2)c1 -5.83%
CN(C)c1ccc(/C=N\Nc2ccc([N+](=O)[O-])cc2[N+](=O)[O-])cc1Cl 4.33%
CCC(C)(C)NC(=O)C(c1ccccn1)N(C(=O)c1csnn1)c1ccccc1 (configuration not stated) -9.03%
Cc1nc(NC(=O)C23CCC(C)(C(=O)O2)C3(C)C)sc1C (configuration not stated) 0.809%
COc1ccc(C(=O)NCc2nnc(SCC(=O)Nc3cccc(OC)c3)o2)cc1 10.8%
COCCN(C(=O)C(C)C)c1nnc(-c2ccc(C(C)(C)C)cc2)s1 11.9%
CCOC(=O)c1sc(N)c(C#N)c1COC(=O)C1=COCCO1 -3.85%
O=C(Nc1ccc2ccccc2c1)Nc1ccc2snnc2c1 -70.4%
O=C(Nc1ccc2c(c1)OCCO2)C(C1CC1)N1CCC(Cc2ccccc2)CC1 (configuration not stated) -7.79%
CC1(C)CC(=O)C=C(c2ccc(COC(=O)c3cc(F)cc(F)c3)cc2)C1=O -11.8%
CC(C)c1ccc(NC(=O)CN(C)S(=O)(=O)c2ccc3c(c2)c(=O)n(C)c(=O)n3C)cc1 6.46%
COc1cc2c(=O)c(S(=O)(=O)c3ccc(C(C)C)cc3)cn(Cc3ccccc3C)c2cc1OC -43.2%
CCOc1ccc(C(=O)CCN2CCOCC2)cc1 -34.5%
COc1ccc(OCc2n[nH]c(=S)n2N)cc1 2.71%
CCN(CCCNC(=O)c1cc2cc3cc(OC)ccc3nc2s1)c1ccccc1 8.15%
O=C(CSc1nnc(SCc2ccc(Cl)cc2)s1)N/N=C/c1ccccc1Cl 11.2%
Cc1ccc(NC(=S)NC(NC(=O)Cc2cccc3ccccc23)C(Cl)(Cl)Cl)cc1 (configuration not stated) -17%
CC(C)CC(=O)NC(=S)NNC(=O)c1cccc([N+](=O)[O-])c1 -31.6%
Cc1oc2c(c1C(=O)Nc1ccc(F)c(F)c1)C1=NCCN1C=N2 -27.6%
CCN(CC)C(=O)c1nc[nH]c1C(=O)N(C)Cc1ccccc1 5.79%
CC1=C(C(=O)OCc2ccc(C)cc2)C(c2c(Cl)cccc2Cl)CC(=O)N1 (configuration not stated) 13%
Cc1ccc(Cl)cc1N1CCN(C(=O)CN2C(=O)COc3ccc(S(=O)(=O)N4CCOCC4)cc32)CC1 -21.5%
Cc1ccc(S(=O)(=O)c2nc(NCCCn3ccnc3)sc2Cl)cc1 -18.5%
Cc1ccc(CNS(=O)(=O)c2ccc(C(=O)N(C)C)s2)cc1 -1.32%
COc1ccc(-c2nc(C)c(CCNC(=O)c3ccc(C(F)(F)F)cc3)s2)cc1OC 8.95%
NS(=O)(=O)c1ccc(CCNC(=O)c2ccc(Cl)cc2[N+](=O)[O-])cc1 -10.3%
Cc1ccccc1CNC(=O)c1ccc(NC(=O)N2CCCCc3ccccc32)cc1 0%
COC(=O)c1ccc(C2C(C(=O)Nc3ccccc3)=C(C)Nc3nc4ccccc4n32)cc1 (configuration not stated) 1.34%
Cc1oc2ncn(CC(C)C)c(=O)c2c1C(=O)N1CCN(c2ccccc2F)CC1 0%
Cc1cccc(N2CCN(C(=O)c3oc(=O)c4ccccc4c3-c3ccccc3)CC2)c1C -3.27%
C[C@H](NC(=O)c1ccccc1)C(=O)OCC(=O)c1c[nH]c2ccccc12 -34.3%
CCCCCCC1(C)NC(c2ccc3c(c2)OCO3)=CC(c2ccccc2O)N1 (configuration not stated) -23.1%
CN(C)c1ccc(N/C=C/C(=O)C(F)(F)F)cc1 17.9%
CCOc1ncccc1C(=O)Nc1ccc2c(c1)OCCO2 -13.2%

Potency, active:
CCOc1ccc(C(O)Cc2nc3ccccc3n2C)cc1 (configuration not stated) 12.6 µM
CSCCNC(=O)c1ccc2nc(Cc3ccccc3F)oc2c1 12.6 µM
Nc1c(C(=O)Nc2ccc3c(c2)OCCO3)nnn1Cc1ccccc1 4.47 µM
COc1ccc(-c2onc3ccc(C(C)=O)cc23)cc1 8.91 µM
CC(=O)Oc1ccc(C(=O)Nc2nccs2)cc1 11.2 µM
Cc1ccc(Cc2nc(-c3cccc(C)c3)no2)cc1 7.94 µM
COc1ccc(Nc2ncnc3sc(C)cc23)cc1 8.91 µM
CC(C)c1ccc(C(=O)NCCCc2ccccc2)cc1 10 µM
CN(C)CCN(C(=O)C1=COCCO1)c1nc2ccc(Cl)cc2s1 12.6 µM
COc1ccc(Cc2n[nH]c(=S)n2NC(=O)Nc2ccc(C)cc2)cc1 12.6 µM
O=C(NCCC1=CCCCC1)c1ccc(-n2cncn2)cc1 3.16 µM
CC(C)(C)C(=O)c1cnc(Nc2ccccc2)s1 4.47 µM
O=C(Nc1ccc([N+](=O)[O-])cc1)OCCc1ccccn1 2.82 µM
O=C(NCCCc1ccccc1)c1cc(COc2c(F)cccc2F)on1 12.6 µM
NS(=O)(=O)c1ccc(Nc2nc(-c3ccccc3)cs2)cc1 7.08 µM
COc1ccc(CN2C(=O)C(C)S/C2=N/N=C/c2ccco2)cc1 (configuration not stated) 11.2 µM
Cc1ccc(-c2ccc(C3=CC(=O)CC(C)(C)C3=O)cc2)cc1 2.24 µM
N#Cc1ccccc1NC(=O)c1ccc2c(c1)OCO2 3.16 µM
COc1cc(CN2CCC(C(N)=O)CC2)ccc1OCc1ccccc1 11.2 µM
O=C(NC1=NCCS1)c1ccc(Cl)s1 5.62 µM
O=C(Nc1ccc2c(c1)OCCO2)C1CCCN(c2ncccn2)C1 (configuration not stated) 10 µM
CCN(CC)C(=O)c1sc2nc(-c3ccccc3)ccc2c1N 2.24 µM
c1ccc(-c2ccc(OCCN3CCOCC3)cc2)cc1 11.2 µM
